Structures can show the parent of a compound that is named as a salt.
System: Danio rerio larvae (5 dpf)
Assay: optomotor response to blue moving lines, difference vs DMSO (percentage points (treated minus DMSO)); higher = more of the behaviour than the DMSO vehicle control
Settings: 10 µM; exposure time: 3 h pre-incubation + 3 h imaging
Description: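 5-dpf wild-type zebrafish larvae were imaged in 96-well plates. They were treated with 190 Tocris FDA-approved drugs at 10 µM (1 µl/ml DMSO) for 3 h before and 3 h during imaging at 28.5 °C, 48 larvae per drug. Automated image analysis gave % time moving and optomotor responses. Values are drug group mean minus DMSO vehicle mean (n=844), in percentage points, for 10 behaviours.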

Compound	optomotor response to blue moving lines
CN(C)CC/C=C1/c2ccccc2COc2ccc(CC(=O)O)cc21 [Olopatadine hydrochloride]	-0.0571
CCc1nc(N)nc(N)c1-c1ccc(Cl)cc1 [Pyrimethamine]	15.9
O=C(c1ccc(OCCN2CCCCC2)cc1)c1c(-c2ccc(O)cc2)sc2cc(O)ccc12 [Raloxifene hydrochloride]	-2.86
Cc1c(-c2ccc(O)cc2)n(Cc2ccc(OCCN3CCCCCC3)cc2)c2ccc(O)cc12 [Bazedoxifene acetate]	1.43
Nc1ncn([C@@H]2O[C@H](CO)[C@@H](O)[C@H]2O)c(=O)n1 [5-Azacytidine]	8.76
CNCc1ccc(-c2[nH]c3cc(F)cc4c3c2CCNC4=O)cc1 [Rucaparib camsylate]	10.7
CC(C)c1ccc2oc3nc(N)c(C(=O)O)cc3c(=O)c2c1 [Amlexanox]	5.97
COc1ccccc1OCC(O)CN1CCN(CC(=O)Nc2c(C)cccc2C)CC1 (stereo not given) [Ranolazine dihydrochloride]	13.8
CC(=O)O[C@]1(C(C)=O)CC[C@H]2[C@@H]3C=C(C)C4=CC(=O)CC[C@]4(C)[C@H]3CC[C@@]21C [Megestrol Acetate]	-7.55
O=C(Nc1c(Cl)cncc1Cl)c1ccc(OC(F)F)c(OCC2CC2)c1 [Roflumilast]	-1.76
CCCCCCCCc1ccc(CCC(N)(CO)CO)cc1	-1.76
CS(=O)(=O)CCNCc1ccc(-c2ccc3ncnc(Nc4ccc(OCc5cccc(F)c5)c(Cl)c4)c3c2)o1 [Lapatinib]	6.39
NS(=O)(=O)c1cc(C(=O)O)c(NCc2ccco2)cc1Cl [Furosemide]	6.22
C[C@]12CCC(=O)C=C1CC[C@@H]1[C@@H]2[C@@H](O)C[C@@]2(C)[C@H]1CC[C@]2(O)C(=O)CO [Hydrocortisone]	8.43
CC(C)[C@H]1CC[C@H](C(=O)N[C@H](Cc2ccccc2)C(=O)O)CC1 [Nateglinide]	11.9
O=c1n(CCCN2CCN(c3cccc(Cl)c3)CC2)nc2ccccn12 [Trazodone hydrochloride]	6.49
Nc1nc2[nH]cc(CCc3ccc(C(=O)N[C@@H](CCC(=O)O)C(=O)O)cc3)c2c(=O)[nH]1 [Pemetrexed]	1.87
CCOc1nc2cccc(C(=O)O)c2n1Cc1ccc(-c2ccccc2-c2noc(=O)[nH]2)cc1 [Azilsartan]	7.48
CCCCCCCN(CC)CCCC(O)c1ccc(NS(C)(=O)=O)cc1 (stereo not given) [Ibutilide hemifumarate]	12.1
CC(C)C(=O)OCC(=O)[C@@]12O[C@H](C3CCCCC3)O[C@@H]1C[C@H]1[C@@H]3CCC4=CC(=O)C=C[C@]4(C)[C@H]3[C@@H](O)C[C@@]12C [Ciclesonide]	-2.62

Compound	optomotor response to blue moving lines
CCOC(=O)C1=C(C)NC(C)=C(C(=O)OC)C1c1cccc(Cl)c1Cl (stereo not given) [Felodipine]	-5.26
N#Cc1ccc(C(c2ccc(C#N)cc2)n2cncn2)cc1 [Letrozole]	2.11
CNC(=O)c1cc(Oc2ccc(NC(=O)Nc3ccc(Cl)c(C(F)(F)F)c3)cc2)ccn1 [Sorafenib]	-18.5
Nc1ncn([C@H]2C[C@H](O)[C@@H](CO)O2)c(=O)n1 [Decitabine]	-0.954
CCCCCOC(=O)Nc1nc(=O)n([C@@H]2O[C@H](C)[C@@H](O)[C@H]2O)cc1F [Capecitabine]	16.5
O=C(O)C[C@H](O)C[C@H](O)/C=C/c1c(C2CC2)nc2ccccc2c1-c1ccc(F)cc1 [Pitavastatin calcium]	11
CC(C)OC(=O)C(C)(C)Oc1ccc(C(=O)c2ccc(Cl)cc2)cc1 [Fenofibrate]	12.7
O=C(O)CCCc1ccccc1 [Sodium 4-Phenylbutyrate]	3.11
Cc1cccc(CN2CCN(C(c3ccccc3)c3ccc(Cl)cc3)CC2)c1 (stereo not given) [Meclizine dihydrochloride]	-6.39
Cc1cn([C@H]2C=C[C@@H](CO)O2)c(=O)[nH]c1=O [Stavudine]	10
N#C[C@@H]1C[C@@H]2C[C@@H]2N1C(=O)[C@@H](N)C12CC3CC(CC(O)(C3)C1)C2 [Saxagliptin hydrochloride]	-7.01
CCCc1nc2c(C)cc(-c3nc4ccccc4n3C)cc2n1Cc1ccc(-c2ccccc2C(=O)O)cc1 [Telmisartan]	8.47
NC(=O)OCC(COC(N)=O)c1ccccc1 [Felbamate]	-1.4
CCOc1nc2cccc(C(=O)O)c2n1Cc1ccc(-c2ccccc2-c2nnn[nH]2)cc1 [Candesartan]	9.66
OC(c1cc(C(F)(F)F)nc2c(C(F)(F)F)cccc12)C1CCCCN1 (stereo not given) [Mefloquine hydrochloride]	10.8
COc1cccc2c1C(=O)c1c(O)c3c(c(O)c1C2=O)C[C@@](O)(C(=O)CO)C[C@@H]3O[C@H]1C[C@H](N)[C@H](O)[C@H](C)O1 [Doxorubicin hydrochloride]	3.86
OCc1cc(C(O)CNCCCCCCOCCCCc2ccccc2)ccc1O (stereo not given) [Salmeterol xinafoate]	-3.67
COc1cc2ncnc(Nc3ccc(F)c(Cl)c3)c2cc1OCCCN1CCOCC1 [Iressa]	5.63
CC(c1cc2ccccc2s1)N(O)C(N)=O (stereo not given) [Zileuton]	-7.52
OCCOCCN1CCN(C2=Nc3ccccc3Sc3ccccc32)CC1 [Quetiapine hemifumarate]	19.9

From the supplement of paper PMC9023506
